# Laboratory results taken from PubChem BioAssay (NCATS).
# “And” between values parts separate entries of the source, which are not always exact repeats. Identical values can stand only once. Results filed as inconclusive are left out. Where a call stands in place of a potency, no number is given. Values without a mark were called inactive. The source made the active and inactive calls. Unless noted, calls follow the shape of the dose curve; as a rule, active = well fitted curve in the direction sought with a large enough effect; inconclusive = small, poorly fitted or top-dose-only effect, or another doubt; inactive = no such curve, though single readings can be large; an effect the other way counts as inactive or inconclusive.
# What was measured:
# [1] = target: Cellular tumor antigen p53 (Homo sapiens) (UniProt P04637); assay: Primary qHTS for small molecule compounds that upregulate eGFP-tagged delta133p53alpha (in N-terminal) cells. (AID 2060322); conditions: NCI-H358 eGFP-delta133p53alpha fluorescence, 24 h; activation: stronger effect = higher value; also: nearly all actives have a fitted effect of over 75% in size; also: potency is read from the fitted curve at half-maximal effect;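 as to activation: cells pre-induced with doxycycline then dosed without doxycycline; series mostly up to about 56 µM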
# Cellular tumor antigen p53 (Homo sapiens), sequence (P04637 whole entry, looked up): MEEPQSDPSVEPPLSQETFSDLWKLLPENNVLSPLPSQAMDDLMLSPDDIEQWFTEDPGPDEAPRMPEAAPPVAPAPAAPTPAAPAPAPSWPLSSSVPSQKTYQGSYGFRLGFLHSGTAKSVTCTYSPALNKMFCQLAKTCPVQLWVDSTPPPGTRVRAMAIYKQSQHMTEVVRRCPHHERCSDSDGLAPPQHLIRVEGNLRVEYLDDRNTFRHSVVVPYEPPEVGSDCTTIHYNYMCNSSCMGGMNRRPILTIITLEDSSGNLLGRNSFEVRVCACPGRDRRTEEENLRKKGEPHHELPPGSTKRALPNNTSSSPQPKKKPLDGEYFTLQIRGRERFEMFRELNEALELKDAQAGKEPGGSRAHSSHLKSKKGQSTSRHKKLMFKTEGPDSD
# Outline: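 NCI-H358 cells pre-induced 24 h with 10 ng/ml doxycycline for eGFP-delta133p53alpha, plated dox-free and exposed 24 h at 37C to titrated compounds. Fixed, Hoechst-stained; gated GFP peak intensity by laser scanning cytometry, normalized to DMSO (0%) and 57.5 uM 5-azacytidine (100%).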
# [2] = target: Aldehyde dehydrogenase, mitochondrial (Homo sapiens) (UniProt P05091); assay: qHTS for Inhibitors of the Aldehyde Dehydrogenase Family (ALDH2) Confirmatory screens (AID 2061303; active = well fitted inhibition curve with a large enough effect; title and protocol of this record describe different tests; also: nearly all actives have a fitted effect of over 45% in size; also: potency is read from the fitted curve at half-maximal effect)
# [3] = target: Aldehyde dehydrogenase, mitochondrial (Homo sapiens) (UniProt P05091); assay: qHTS for Inhibitors of the Aldehyde Dehydrogenase Family (ALDH2) Primary screen (AID 2061308); also: nearly all actives have a fitted effect of over 55% in size
# [4] = target: Retinaldehyde dehydrogenase 3 (Homo sapiens) (UniProt P47895); assay: qHTS for Inhibitors of the Aldehyde Dehydrogenase Family (ALDH1A3) Validation screen (AID 2061312); also: nearly all actives have a fitted effect of over 45% in size; also: potency is read from the fitted curve at half-maximal effect
# [5] = target: Aldehyde dehydrogenase 1A1 (Homo sapiens) (UniProt P00352); assay: qHTS for Inhibitors of the Aldehyde Dehydrogenase Family (ALDH1A1) Confirmatory screens (AID 2061316); also: nearly all actives have a fitted effect of over 65% in size; also: potency is read from the fitted curve at half-maximal effect
# [6] = qHTS for Inhibitors of the Aldehyde Dehydrogenase Family (ALDH1A2, ALDH1A3, ALDH2, ALDH3A1) (AID 2061307); also: nearly all actives have a fitted effect of over 50% in size
# [7] = target: Retinaldehyde dehydrogenase 3 (Homo sapiens) (UniProt P47895); assay: qHTS for Inhibitors of the Aldehyde Dehydrogenase Family (ALDH1A3) Confirmatory screens (AID 2061311); also: nearly all actives have a fitted effect of over 60% in size; also: potency is read from the fitted curve at half-maximal effect
# [8] = target: Retinaldehyde dehydrogenase 3 (Homo sapiens) (UniProt P47895); assay: qHTS for Inhibitors of the Aldehyde Dehydrogenase Family (ALDH1A3) Primary screen (AID 2061315); also: potency is read from the fitted curve at half-maximal effect
# [9] = target: Retinal dehydrogenase 2 (Homo sapiens) (UniProt O94788); assay: qHTS for Inhibitors of the Aldehyde Dehydrogenase Family (ALDH1A2) Confirmation screens (AID 2061314); also: nearly all actives have a fitted effect of over 65% in size; also: potency is read from the fitted curve at half-maximal effect
structure (smiles),measurement,setting,value
N#Cc1ccc(N2CCN(C(=O)COc3ccc4[nH]cc(CCN)c4c3)CC2)cc1,activation,[1],-4.3%
same,Potency,[2],inactive
same,Potency,[3],inactive
same,Potency,[4],inactive
same,Potency,[5],inactive
COc1cc2c(cc1O)C1(C)CCC(O)C(C)(C)C1CC2=O (stereo not drawn),activation,[1],-4.58%
same,Potency,[3],inactive
COc1cc(N2CCN(C)CC2)ccc1N,activation,[1],20%
same,Potency,[6],inactive
same,Potency,[3],inactive
same,Potency,[7],25.2 µM (active)
same,Potency,[8],1.26 µM (active)
C1=C(c2cnc[nH]2)c2ccsc2CC1,activation,[1],-3.34%
same,Potency,[3],inactive
same,Potency,[4],5.62 µM (active)
CN(C(=O)CN1C(=O)COc2cc(Cl)c(Cl)cc21)[C@@H](CN1CCCC1)c1ccc(-c2cccc(C(N)=O)c2)cc1,Potency,[1],21.3 µM (active)
same,Potency,[3],inactive
CC(N)Cc1c[nH]c2ccccc12 (stereo not drawn),activation,[1],12.4%
same,Potency,[3],inactive
same,Potency,[4],inactive
same,Potency,[8],inactive
COc1ccc2c(C(=O)c3ccc(Cl)cc3)c(C)n(CC(=O)O)c2c1,activation,[1],-36.8%
same,Potency,[6],inactive
same,Potency,[3],inactive
same,Potency,[7],inactive
same,Potency,[9],inactive
same,Potency,[8],inactive
same,Potency,[5],inactive
CC[C@@H]1C[C@H]2CC[C@H](O2)[C@H](C)C(=O)O[C@@H](C)C[C@@H]2CC[C@@H](O2)[C@@H](C)C(=O)O[C@H](CC)C[C@H]2CC[C@H](O2)[C@H](C)C(=O)O[C@@H](C)C[C@@H]2CC[C@@H](O2)[C@@H](C)C(=O)O1,Potency,[1],6.3 µM (active)
same,Potency,[3],inactive
COC(=O)[C@]12CCCC(C)(C)C1CCc1cc(C(C)C)c(O)c(O)c12 (stereo partly drawn),activation,[1],-23.7%
same,Potency,[3],inactive
CCC1NC(=O)C2C(Cl)C(Cl)CN2C(=O)C(CC)NC(=O)CC(c2ccccc2)NC(=O)C(CO)NC1=O (stereo not drawn),activation,[1],-6.87%
same,Potency,[2],inactive
same,Potency,[3],inactive
same,Potency,[9],inactive
same,Potency,[8],inactive
OCCCCC#Cc1cncc(OC[C@@H]2CCN2)c1,activation,[1],-1.43%
same,Potency,[3],inactive
CC(=O)OC12C(O)C(C)C3(O)C4C=C(C)C(=O)C4CC(CO)=CC3C1C2(C)C (stereo not drawn),activation,[1],-3.05%
same,Potency,[3],inactive
Cc1cccc(NC(=O)N[C@@H]2N=C(c3ccccc3)c3ccccc3N(C)C2=O)c1,activation,[1],-11%
same,Potency,[3],inactive
same,Potency,[4],inactive
same,Potency,[8],inactive
CC[C@H](O)[C@@H](C)[C@H]1O[C@@H]1C[C@H](C)/C=C/C=C(\C)[C@H]1OC(=O)C[C@H](O)CC[C@@](C)(O)[C@@H](OC(C)=O)/C=C/[C@@H]1C,Potency,[1],0.0675 µM (active)
same,Potency,[3],inactive
same,Potency,[4],inactive
same,Potency,[8],inactive
COc1ccc(CC2C(=O)NC(C)C(=O)N(C)C3Cc4ccc(cc4)Oc4cc(ccc4OC4OC(CO)C(O)C(O)C4O)CC(C(=O)NC(C)C(=O)NC(CCC(=O)O)C(=O)N2C)N(C)C3=O)cc1 (stereo not drawn),activation,[1],5.36%
same,Potency,[3],inactive
CS[C@]1(CO)C(=O)N2[C@H]3C(=CC=C[C@@H]3O)C[C@@]2(SC)C(=O)N1C,activation,[1],-6.11%
same,Potency,[3],inactive
CCCN1CCO[C@H]2c3cc(O)ccc3OC[C@@H]21,activation,[1],4.46%
same,Potency,[3],inactive
O=C(OC[C@H]1O[C@@H](Oc2ccc(O)cc2CO)[C@H](O)[C@@H](O)[C@@H]1O)c1ccccc1,activation,[1],28.6%
same,Potency,[3],inactive
Cc1c(N[C@@H](c2nnc(-c3ccc(C#N)cc3)o2)[C@H](C)O)ccc(C#N)c1Cl,activation,[1],21%
same,Potency,[2],inactive
same,Potency,[3],inactive
same,Potency,[9],inactive
same,Potency,[8],inactive
same,Potency,[5],inactive
N#C[C@@H](O[C@@H]1O[C@H](CO[C@@H]2O[C@H](CO)[C@@H](O)[C@H](O)[C@H]2O)[C@@H](O)[C@H](O)[C@H]1O)c1ccccc1,activation,[1],-19.6%
same,Potency,[3],inactive
CC(=O)O[C@H]1CC[C@@]2(CI)C(=CC[C@@H]3[C@@H]2CC[C@]2(C)C(=O)CC[C@@H]32)C1,activation,[1],13.7%
same,Potency,[6],inactive
same,Potency,[5],10.1 µM (active)
CN(Cc1cccc(-c2ccncc2)c1)C(=O)Oc1ccc(-c2ccc(C(N)=O)cc2)cc1,activation,[1],-8.11%
same,Potency,[3],inactive
same,Potency,[4],inactive
same,Potency,[8],inactive
CCc1c(C(=O)C(N)=O)c2c(OCC(=O)OC)cccc2n1Cc1ccccc1,activation,[1],-15.3%
same,Potency,[3],inactive
same,Potency,[4],inactive
same,Potency,[8],inactive
CC(C)[C@@H](CN1CC[C@@](C)(c2cccc(O)c2)[C@@H](C)C1)NC(=O)[C@H]1Cc2ccc(O)cc2CN1,activation,[1],29.1%
same,Potency,[3],inactive
same,Potency,[4],inactive
same,Potency,[8],inactive
CC1CCCC(O)CCC/C=C/c2cc(O)cc(O)c2C(=O)O1 (stereo not drawn),activation,[1],28.2%
same,Potency,[3],inactive
O=[N+]([O-])c1ccc2nc(N3CCNCC3)ccc2c1,activation,[1],-42.9%
same,Potency,[2],398 nM (active) and 2.51 µM (active)
same,Potency,[6],14.1 µM (active) and 12.6 µM (active)
same,Potency,[7],10 µM (active)
same,Potency,[9],2.51 µM (active) and 6.31 µM (active)
same,Potency,[5],15.9 µM (active)
